Measured values reported in PubChem BioAssay AID1159580 (chemical genetic matrix, 2015).
The whole screen tested about 5,500 compounds, of which about 2,000 (36%) were called active. Roughly 18% stayed inconclusive and do not appear here. Cut-off read from the data, not from the text of the source: active = normalized growth mostly below about 0.91 (no sharp cut-off); inconclusive = no clear call, values can overlap the other calls; inactive = mostly above about 0.92. The list shows a part of the results.

Assay: chemical genetic growth profiling, strain panel (AID 1159580);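 note: tested at 20 µM; growth read once vehicle control cultures reached saturation at 30 °C; 1 = growth at the plate median or of vehicle wells; lower values mean less growth of the strain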
Conditions: S. cerevisiae deletion strains, growth OD

Measured: normalized growth

C[C@]12CCC3C(CC[C@H]4CC(=O)CC[C@]34C)C1CCC2=O (stereo partly specified)
inactive: locus YJR066W, strain TOR1, active compounds read low 0.881 | locus YKL009W, strain mrt4, active compounds read low 0.906 | locus YKL068W, active compounds read low 0.989 | locus YKL085W, strain MDH1 (second series), active compounds read low 0.97 | locus YKL085W, strain MDH1, active compounds read low 0.97 | locus YKL160W, strain elf1, active compounds read low 0.95 | locus YKL190W, strain CNB1, active compounds read low 0.98 | locus YKR026C, strain gcn3, active compounds read low 1.02 | locus YKR091W, strain srl3, active compounds read low 1.03 | locus YLL001W, strain dnm1, active compounds read low 0.942 | locus YLL041C, strain sdh2, active compounds read low 1.01 | locus YLR058C, strain SHM2, active compounds read low 0.958 | locus YLR102C, strain apc9, active compounds read low 0.992 | locus YLR113W, strain HOG1, active compounds read low 0.923 | locus YLR258W, strain gsy2, active compounds read low 0.92 | locus YLR268W, strain sec22, active compounds read low 0.927 | locus YLR330W, strain CHS5, active compounds read low 0.95 | locus YLR342W, strain FKS1, active compounds read low 0.912 | locus YLR357W, strain rsc2, active compounds read low 1.08 | locus YLR370C, strain arc18, active compounds read low 0.972 | locus YLR371W, strain rom2, active compounds read low 0.956 | locus YLR384C, strain iki3, active compounds read low 1.04 | locus YML016C, strain PPZ1, active compounds read low 0.988 | locus YML124C, strain tub3, active compounds read low 0.996 | locus YMR078C, strain ctf18, active compounds read low 0.966 | locus YMR125W, strain sto1, active compounds read low 1.02 | locus YMR129W, active compounds read low 0.929 | locus YMR231W, strain pep5, active compounds read low 0.99 | locus YMR307W, strain GAS1, active compounds read low 0.771 | locus YNL067W, strain RPL9B, active compounds read low 0.985 | locus YNL183C, strain NPR1, active compounds read low 0.876 | locus YNL209W, strain ssb2, active compounds read low 0.991 | locus YNL233W, strain BNI4, active compounds read low 0.902 | locus YNL248C, strain rpa49, active compounds read low 0.908 | locus YNL322C, strain KRE1 (second series), active compounds read low 0.977 | locus YNL322C, strain KRE1, active compounds read low 0.99 | locus YNR049C, strain mso1, active compounds read low 1.02 | locus YOL012C, strain htz1 1.71 | locus YOL147C, strain pex11, active compounds read low 0.975 | locus YOR061W, strain CKA2, active compounds read low 0.923 | locus YOR069W, strain VPS5, active compounds read low 1 | locus YOR070C, strain gyp1, active compounds read low 0.946 | locus YOR080W, strain dia2, active compounds read low 1.02 | locus YOR083W, strain WHI5, active compounds read low 0.904 | locus YOR136W, strain idh2, active compounds read low 0.994 | locus YOR144C, strain elg1, active compounds read low 0.954 | locus YOR231W, strain MKK1, active compounds read low 0.901 | locus YOR265W, strain rbl2, active compounds read low 0.997 | locus YOR290C, strain snf2, active compounds read low 0.932 | locus YOR316C, strain cot1, active compounds read low 0.981 | locus YPL106C, strain sse1, active compounds read low 1.14 | locus YPL240C, strain hsp82, active compounds read low 0.936 | locus YPL256C, strain CLN2, active compounds read low 0.887 | locus YPR119W, strain clb2, active compounds read low 1.01 | locus YPR141C, strain kar3, active compounds read low 1 | locus YPR167C, strain met16, active compounds read low 0.921 | strain wtn01, active compounds read low 0.944
active: locus YKR001C, strain vps1, active compounds read low 0.86 | locus YLL026W, active compounds read low 0.928 | locus YLR027C, strain aat2, active compounds read low 0.875 | locus YLR039C, strain RIC1, active compounds read low 0.504 | locus YLR221C, strain rsa3, active compounds read low 0.796 | locus YLR262C, strain YPT6 (second series), active compounds read low 0.471 | locus YLR262C, strain YPT6, active compounds read low 0.487 | locus YLR320W, strain mms22, active compounds read low 0.595 | locus YLR342W, strain FKS1 (second series), active compounds read low 0.718 | locus YLR418C, strain cdc73, active compounds read low 0.701 | locus YML032C, strain rad52, active compounds read low 0.82 | locus YML120C, strain ndi1, active compounds read low 0.853 | locus YMR058W, strain fet3, active compounds read low 0.872 | locus YMR205C, strain PFK2, active compounds read low 0.726 | locus YMR223W, strain ubp8, active compounds read low 0.864 | locus YNL071W, strain lat1, active compounds read low 0.563 | locus YNL250W, strain rad50, active compounds read low 0.894 | locus YNL271C, strain bni1, active compounds read low 0.893 | locus YNL298W, strain CLA4, active compounds read low 0.821 | locus YNL307C, strain MCK1, active compounds read low 0.723 | locus YNR052C, strain pop2, active compounds read low 0.648 | locus YOL006C, strain TOP1, active compounds read low 0.529 | locus YOR001W, strain rrp6, active compounds read low 0.833 | locus YOR106W, strain vam3, active compounds read low 0.766 | locus YOR184W, strain ser1, active compounds read low 0.658 | locus YOR270C, strain vph1, active compounds read low 0.634 | locus YPL051W, strain arl3, active compounds read low 0.865 | locus YPL078C, strain atp4, active compounds read low 0.886 | locus YPR163C, strain tif3, active compounds read low 0.884
